Screening results from PubChem BioAssay.
Mcl1-Bid inh = disrupts binding of human Mcl-1 to Bid peptide. Q07820. TR-FRET Mcl-1/Bid-Dy647 peptide binding, 1536-well. inhibition, % at 21.7 µM. 0.97% of 220,000 active;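 active = compounds that cut the binding signal by more than half at the single screening dose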;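 also: His-tagged Mcl-1 with europium anti-His antibody binding Bid BH3 peptide; 0% = Mcl-1 plus peptide wells and 100% = peptide-only wells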
Target sequence (Q07820 whole entry, looked up): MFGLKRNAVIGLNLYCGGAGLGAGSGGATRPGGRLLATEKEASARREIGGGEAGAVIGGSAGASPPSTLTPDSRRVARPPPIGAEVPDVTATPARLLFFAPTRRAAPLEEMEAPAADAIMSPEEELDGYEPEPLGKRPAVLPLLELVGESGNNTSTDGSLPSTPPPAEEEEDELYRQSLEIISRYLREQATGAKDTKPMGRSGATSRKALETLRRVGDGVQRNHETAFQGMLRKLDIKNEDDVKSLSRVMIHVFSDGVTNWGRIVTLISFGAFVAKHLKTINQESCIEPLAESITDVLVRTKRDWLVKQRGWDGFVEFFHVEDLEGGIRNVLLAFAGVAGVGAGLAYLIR
NOD2 RIPK2 PPI = NOD2-RIPK2 protein interaction inhibition. O43353. CHO BLA complementation NOD2-RIPK2, CCF4 ratio. inhibition, % at 4.98 µM. 0.38% of 360,000 active. AID 624267; in the data active = inhibition above about 21%;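 also: 0% = vehicle only and 100% = reference blocker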
Bim-Mcl-1 = inhibitors of Bim-Mcl-1 interaction, human | 0.1% of 190,000 active | Bead-based flow cytometry, Bim peptide-Mcl-1 binding | Q07820 | inhibition, % at 10 µM; in the data active = inhibition above about 40%;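 also: 0% = no compound tracer wells and 100% = peptide blocker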
TLR4-MyD88 BLA = inhibitors of human TLR4-MyD88 binding. O00206+Q99836. HeLa CL3-4 TLR4/MyD88 BLA complementation, FRET ratio. inhibition, % at 8.4 µM. 0.18% of 200,000 active. AID 861; in the data active = inhibition above about 25%;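 also: 0% = vehicle and 100% = reference inhibitor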
Mcl1-Noxa inh = disrupts binding of human Mcl-1 to Noxa peptide; inhibition, % at 21.7 µM; TR-FRET Mcl-1/Noxa peptide binding, 2 h; 1.5% of 220,000 active; Q07820;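 active = compounds that cut the protein-peptide binding signal by more than 50% relative to plate controls in a single-dose test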;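 also: His-tagged Mcl-1 with rhodamine Noxa BH3 peptide and terbium anti-His antibody; 0% = Mcl-1 plus Noxa peptide wells and 100% = peptide-only wells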
TLR9-MyD88 block = TLR9-MyD88 interaction inhibition; inhibition, % at 4.98 µM; CHO BLA complementation TLR9-MyD88, CCF4 FRET ratio; Q9NR96+Q99836; 0.21% of 340,000 active;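 active = inhibition above the mean over all tested compounds plus 3 SD, cut at about 21% in these data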;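 also: 0% = DMSO only wells and 100% = clavulanate BLA inhibitor control wells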
Starred values were filed as active, the others as inactive; x = no result shown. This is a sample that favours compounds with a hit; in the whole collection about 1.8% have one here.

SMILES	Mcl1-Bid inh	NOD2 RIPK2 PPI	Bim-Mcl-1	TLR4-MyD88 BLA	Mcl1-Noxa inh	TLR9-MyD88 block
CCOC(=O)c1c(NC(=O)c2ccccc2)sc2c(O)c(CN(CC)CC)ccc12	21	5	0	2	59*	2
CCC(=O)N(CC)C1=C(O)c2ccccc2C(=O)C1=O	-11	-3	2	11	85*	-9
COc1cccc(C2Nc3c(F)cc(Br)cc3C3C=CCC32)c1OC (stereo not drawn)	-11	6	5	-6	-6	-1
COc1ccc(Cn2nnnc2C(c2ccccc2OC)N2CCC(C(N)=O)CC2)cc1 (stereo not drawn)	-15	-7	0	-17	-13	-6
C#CCOCCOCCOCCNc1nc(N2CCN(C(=O)[C@H](Cc3cc4ccccc4[nH]3)n3cc([C@@H](N)C(C)CC)nn3)CC2)nc(N2CCN(C(=O)[C@H](Cc3cc4ccccc4[nH]3)n3cc([C@@H](N)Cc4ccc(O)cc4)nn3)CC2)n1 (stereo partly drawn)	85*	x	0	-5	61*	x
Cc1cc(C)c(C)c(OCCCN(C)C)c1	53*	-2	-4	3	25	4
CCN(CC)C(=O)CN1CCN(c2ncccn2)CC1	56*	3	-6	5	0	0
COc1ccc2[nH]c3c(=O)n(Cc4ccc(C(=O)NCC5CCCO5)cc4)c(=S)[nH]c3c2c1 (stereo not drawn)	-31	6	-1	17	62*	4
Cc1nc2ccccc2n1CSc1ccccc1	-6	2	42*	5	8	-2
COc1ccc2[nH]cc(C3N4CC5(C)CN3CC(C)(C4)C5=O)c2c1 (stereo not drawn)	55*	-20	2	-15	3	6
COc1cc2c(cc1OC)C(=Cc1ccc(N(C)C)cc1)C=C2	x	-7	x	x	x	-4
CCC1(C)Cc2sc3c(=O)[nH]c(=S)[nH]c3c2CO1 (stereo not drawn)	-24	3	-5	17	54*	0
CCN1CCN(Cc2c(O)ccc3c2O/C(=C\C=C\c2ccccc2)C3=O)CC1	-26	7	-1	4	24	6
CCCOc1ccc(OCCCCNC(C)CC)cc1 (stereo not drawn)	60*	-1	-2	-3	28	8
CCc1ccc(C(=O)NC2CCCCC2)s1	61*	-3	-3	11	-3	-6
C=CCn1c(=S)[nH]c2scc(-c3cccs3)c2c1=O	-63	-13	1	8	11	-6
CC(=O)c1ccc(NC(=O)C2=CC(c3ccco3)=NS(=O)(=O)N2C)cc1	x	7	x	x	x	-3
O=C(C1CCCN(Cc2ccccc2Br)C1)N1CCCCC1 (stereo not drawn)	59*	-5	-4	-4	-22	5
CN(C)c1ccc2nc3ccc(=[N+](C)C)cc-3sc2c1	-111	-9	5	9	58*	-7
CC(=O)N1CCc2cc(S(=O)(=O)NC(Cc3ccccc3)C(=O)NC3CCCCCC3)ccc21 (stereo not drawn)	99*	-12	-4	1	103*	-2
COc1ccccc1N1CCN(c2ncnc3sc(C(=O)NCC4CCCO4)c(C)c23)CC1 (stereo not drawn)	x	-13	x	x	x	-25
CCCCNC(=O)Oc1cc(CCl)on1	-41	x	3	2	3	x
CCOC(=O)C1=C(C)Nc2ccccc2N=C1NC(=O)c1cc(C)on1	x	-8	x	x	x	-13
c1cn2c(NC3CCCCC3)c(-c3ccc(SC4CCCCC4)cc3)nc2cn1	x	3	x	x	x	1
Cc1sc2nc(CN3CCOCC3)nc(Cl)c2c1C	2	1	2	7	19	1
CCOC(=O)C1CCN(C(=O)c2cc(S(=O)(=O)N3CCOCC3)c(Cl)cc2Cl)CC1	95*	-16	-6	0	-7	-4
O=C(c1ccco1)N1CCN(C2CN(Cc3cn(Cc4ccccc4C(F)(F)F)nn3)S(=O)(=O)C2)CC1 (stereo not drawn)	x	-9	x	x	x	x
COc1ccc(CCNC(=O)Nc2ccc3nc([C@@H]4O[C@H](CO)[C@@H](O)[C@H](O)[C@H]4O)[nH]c3c2)cc1Br	x	-15	x	x	x	x
CC[C@@]1(C(=O)OC)N[C@H](CN(C)S(=O)(=O)c2ccc(-c3ccccc3)cc2)[C@@H]2C(=O)N(Cc3ccccc3)C(=O)[C@@H]21	x	-13	x	x	x	-2
Cc1cc(=O)[nH]c(SCC(=O)Nc2ccc(C(=O)O)cc2)n1	5	-5	0	1	17	-2
